# In the supplement of paper PMC7801607:
# Experiments:
# CHO = assay: % viability of CHO cells (MTT); higher = less toxic; settings: 48 h
# Outline: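 Viability was given as a percentage of untreated cells and measured colorimetrically by the tetrazolium (MTT) assay. Before this, CHO cells at 10^6 cells/well in 200 µL attached overnight, then received fresh medium containing compound at 2 or 20 µM for 48 h.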
# HepG2-A16-CD81 = assay: % inhibition of HepG2 viability (CellTiter-Glo); higher = more toxic; settings: 5 µM
# [1] = tested on: Plasmodium falciparum NF54 stage IV/V gametocytes; assay: % inhibition of gametocyte viability (PrestoBlue); higher = more inhibition; settings: 48 h
# Outline: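 Values are percent inhibition of gametocyte viability, normalised to vehicle and kill controls in a single run. Stage IV/V NF54 gametocytes (2% gametocytaemia, 5% haematocrit, 100 µL/well) were held with compound at 1 or 5 µM for 48 h at 37 °C, stationary and hypoxic. Viability was read as 612 nm fluorescence on 70 µL of supernatant after a 2 h incubation with 10 µL PrestoBlue.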
# [2] = tested on: Plasmodium falciparum NF54 asexual blood stage; assay: % inhibition of asexual blood stage proliferation (pLDH); higher = more inhibition; settings: 72 h
# Outline: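 Using 96-well plates, the screen was run twice on separate occasions with Plasmodium falciparum NF54 ring-stage cultures at 1% haematocrit and 2% parasitaemia. Each culture was exposed to compound at 2 or 20 µM for 72 h at 37 °C under a gas mix of 4% CO2, 3% O2 and 93% N2. After incubation, the parasite lactate dehydrogenase assay was read colorimetrically at 620 nm. From this readout, percent inhibition of asexual proliferation was derived against control wells.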
# [3] = tested on: Plasmodium falciparum NF54 stage IV/V gametocytes; assay: % inhibition of gametocyte viability (ATP bioluminescence); higher = more inhibition; settings: 24 h
# Outline: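 Viability of stage IV/V NF54 gametocytes is given as percent inhibition, normalised to control wells in a single run. Gametocytes enriched on density gradients were seeded at 30,000 per well in 96-well plates with compound at 1 or 5 µM and held at 37 °C for 24 h. ATP was then read with the Promega BacTiter Glo bioluminescence system.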
# [4] = tested on: Plasmodium falciparum NF54 stage IV/V gametocytes; assay: % inhibition of gametocyte viability (luciferase reporter); higher = more inhibition; settings: 48 h
# Outline: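 Percent inhibition was normalised to controls from a single run. Stage IV/V gametocytes of the NF54-Pfs16-GFP-Luc line, at 2% gametocytaemia and 2% haematocrit, were exposed to compound at 1 or 5 µM for 48 h at 37 °C under stationary, hypoxic conditions. Luminescence was then read from 30 µL lysate mixed with 30 µL Promega luciferin substrate on a GloMax-Multi+ reader with 10 s integration.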
# [5] = tested on: Plasmodium berghei ANKA liver stage in HepG2-A16-CD81; assay: % inhibition of liver stage parasite viability (luciferase); higher = more inhibition; settings: 5 µM; 48 h
# Experimental: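 Single-concentration screen of the MMV Pandemic Response Box. P. falciparum NF54 asexual blood stages: pLDH assay, 72 h at 37 °C, 2 and 20 µM, n=2. Stage IV/V gametocytes (NF54): luciferase reporter (NF54-Pfs16-GFP-Luc, 48 h), ATP bioluminescence (24 h) and PrestoBlue (48 h) at 1 and 5 µM, n=1. P. berghei liver stage (luciferase in HepG2-A16-CD81, 48 h post infection) at 5 µM, n=4. All normalised to DMSO and kill controls as % inhibition.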
# 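Throughout, for % inhibition of HepG2 viability (CellTiter-Glo): HepG2-A16-CD81 hepatoma cells plated as in the liver-stage assay but without sporozoites, with DMSO wells as negative and 25 µM puromycin as positive control.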
Structure (SMILES),% viability of CHO cells (CHO; 2 µM),% viability of CHO cells (CHO; 20 µM),% inhibition of HepG2 viability (HepG2-A16-CD81),% inhibition of gametocyte viability ([1]; 1 µM),% inhibition of gametocyte viability ([1]; 5 µM),% inhibition of asexual blood stage proliferation ([2]; 2 µM),% inhibition of asexual blood stage proliferation ([2]; 20 µM),% inhibition of gametocyte viability ([3]; 1 µM),% inhibition of gametocyte viability ([3]; 5 µM),% inhibition of gametocyte viability ([4]; 1 µM),% inhibition of gametocyte viability ([4]; 5 µM),% inhibition of liver stage parasite viability [5]
CC[C@H](NC(=O)[C@H](C)NC)C(=O)N1C[C@@H](O)C[C@H]1Cc1c(-c2[nH]c3cc(F)ccc3c2C[C@@H]2C[C@H](O)CN2C(=O)[C@H](CC)NC(=O)[C@H](C)NC)[nH]c2cc(F)ccc12,102%,117%,15%,5.89%,54.9%,75.7%,83.1%,28.6%,76.9%,17%,56%,37.5%
O=C(NNC(=S)Nc1ccc(Cl)cc1)c1ccncc1,116%,76.6%,4.57%,6.58%,< 0%,3.73%,-4.99%,< 0%,< 0%,< 0%,< 0%,5.18%
NC(=O)c1cnccn1,96%,75.7%,-2.12%,9.19%,38.1%,38.1%,70.3%,< 0%,< 0%,< 0%,14.8%,14.3%
OCCC#Cc1nc(-c2ccc(F)cc2)c(-c2ccncc2)n1CCCc1ccccc1,107%,83%,5.38%,< 0%,30.5%,15.3%,83%,1.66%,8.02%,5.66%,32.2%,36.6%
CCCCOC(=O)Nc1cc2nc(C3CCCCC3)[nH]c2cc1N(CC)CC,98.9%,101%,3.15%,< 0%,< 0%,18.6%,83.2%,< 0%,19.3%,< 0%,< 0%,62%
CCOCc1nc2c(N)nc3ccccc3c2n1CC(C)(C)O,84%,69.2%,8.2%,8.02%,14.8%,58%,77%,< 0%,< 0%,2.74%,5.55%,18.3%
Oc1c(C(Nc2nc3ccccc3s2)c2ccc(OC(F)F)cc2)ccc2cccnc12 (stereo unspecified),79.6%,74.4%,45.6%,26.7%,60.6%,70.5%,65.8%,22.2%,24.6%,12.2%,54.3%,52.7%
O=C(O)[C@H]1C2CCC(CC2)[C@@H]1Nc1nc(-c2c[nH]c3ncc(F)cc23)ncc1F,91.6%,97.8%,-9.1%,< 0%,< 0%,11.9%,55.2%,0.663%,2.93%,< 0%,< 0%,34%
CC(C)(C)c1ccc(OCCn2nc(C(=O)O)c3ccccc3c2=O)cc1,100%,104%,1.37%,< 0%,< 0%,4.78%,19.9%,< 0%,< 0%,< 0%,< 0%,3.4%
COc1cccc(N2CCN(C3=Nc4c(F)cccc4[C@H](CC(=O)O)N3c3cc(C(F)(F)F)ccc3OC)CC2)c1,90.8%,116%,5.59%,11.1%,1.05%,22.9%,84.4%,< 0%,< 0%,< 0%,6.89%,21.2%
O=C1C=C(c2ccccc2)S(=O)(=O)c2ccccc21,91.6%,81.8%,-4.77%,53.4%,76%,-2.86%,54.4%,13.8%,83.4%,16%,85.4%,30.4%
CS(=O)(=O)c1ccc(Oc2ccc(Cl)cc2)cc1,98.9%,121%,-1.85%,21.5%,13.8%,28.1%,69.1%,< 0%,< 0%,< 0%,< 0%,9.76%
OC(Cn1cncn1)(Cn1cncn1)c1ccc(F)cc1F,76.1%,-3.55%,-1.31%,< 0%,< 0%,-1.25%,-5.32%,< 0%,< 0%,< 0%,< 0%,19.2%
Clc1ccc(COC(Cn2ccnc2)c2ccc(Cl)cc2Cl)c(Cl)c1 (stereo unspecified),89.6%,135%,4.88%,10.1%,< 0%,48.6%,73.4%,< 0%,20.2%,< 0%,22.3%,33.2%
Oc1ccc2[nH]c(-c3ccccc3)nc2c1,107%,93%,12.1%,10.1%,13.2%,29.1%,62.2%,< 0%,< 0%,< 0%,< 0%,-35.4%
CCCCCc1ccc(C(=O)NCCn2cc(CCCCCc3cnc(N)[nH]3)nn2)cc1,125%,153%,2.88%,< 0%,63.4%,72.9%,96.5%,< 0%,< 0%,< 0%,< 0%,37.7%
O=C(Nc1ncc(Cc2cccc3ccccc23)s1)C1CCCCC1,83.3%,53.3%,7.25%,16.9%,< 0%,22.6%,42.9%,< 0%,< 0%,< 0%,0.604%,-13.3%
FC(F)(F)Oc1ccc(Nc2ccc3cccc(Cl)c3n2)cc1,101%,86.1%,0.506%,16.2%,< 0%,31%,98%,4.02%,< 0%,< 0%,< 0%,18%
